Results taken from PubChem BioAssay.
Calls of active or inactive are those of the source. Unless noted, no stated cut-off is given here; in the data, active means nuclear beta-catenin stimulation mostly above about 4.2% (no sharp cut-off); inactive means mostly below about 10%.

Tests used:
[1] = Wnt pathway potentiators raising nuclear beta-catenin – imaging, WNT3A-conditioned medium, mouse C2C12, NPC library, primary screen (AID 1117326); details: stronger effect = higher value; further: reference of the scale not given here
[2] = stimulators of insulin release from INS-1E, primary screen, cell-based, 5 mM glucose, NPC library (AID 1117329;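 active means compound raises insulin release from rat beta cells at 5 mM glucose, no numeric limit stated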; further: reference of the scale not given here); details: rat INS-1E insulin secretion, at 10 µM, stronger effect = higher value
[3] = growth inhibition of GSK3B-pretreated HCT116 cells – cell-based, CellTiter-Glo, 0.2 to 20 µM (AID 1117336;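 active means compounds lowering colon cancer cell viability after pretreatment blocking the GSK3B kinase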); details: HCT116 viability after GSK3B inhibitor, at 20 µM, stronger effect = higher value
[4] = inhibition of endothelial tube formation, primary screen, imaging, VEGF stimulated, CD31 staining, tube area, NPC library (AID 1117340;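 active means compound that reduces growth-factor-driven endothelial tube area in a mixed cell culture, no cutoff stated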); details: VEGF-stimulated ADSC/ECFC co-culture, at 10 µM, stronger effect = higher value
[5] = GLP1 release stimulators, primary, NCI-H716, NPC library (AID 1117341;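 active means compound raises GLP1 secretion from the human gut endocrine cells, with no numeric limit stated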; further: reference of the scale not given here); details: NCI-H716 cells, at 10 µM, stronger effect = higher value
[6] = HCT116 colon cancer cell growth inhibition, primary screen, CellTiter-Glo luminescence, NPC library (AID 1117342;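 active means compounds that lower survival of HCT116 colon cancer cells in the luminescence readout, no numeric limit stated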); details: at 20 µM (top of the series)
[7] = reduced SW480 viability measured with CellTiter-Glo, NPC library, primary (AID 1117343;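 active means compounds that lower viability of the colon cancer cells in the luminescence readout, with no numeric limit stated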); details: CellTiter-Glo luminescence; at 20 µM (top of the series)
[8] = NPC library primary testing for decreased DLD-1 cell viability via CellTiter-Glo (AID 1117346;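 active means compounds that lower survival of DLD-1 colon cancer cells in the luminescence readout, no cutoff given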); details: DLD-1 viability, CellTiter-Glo luminescence; at 20 µM (top of the series)
[9] = target: 6-phosphogluconate dehydrogenase, decarboxylating (Homo sapiens) (UniProt P52209); test: inhibition of human phosphogluconate dehydrogenase – biochemical, recombinant enzyme, NADPH absorbance, primary screen (AID 1159550;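 active means at least 20% inhibition of 6-phosphogluconate dehydrogenase activity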); details: recombinant 6PGD, NADPH absorbance 341 nm; at 10 µM; stronger effect = higher value
Chain of 6-phosphogluconate dehydrogenase, decarboxylating (Homo sapiens) (P52209 whole entry, looked up): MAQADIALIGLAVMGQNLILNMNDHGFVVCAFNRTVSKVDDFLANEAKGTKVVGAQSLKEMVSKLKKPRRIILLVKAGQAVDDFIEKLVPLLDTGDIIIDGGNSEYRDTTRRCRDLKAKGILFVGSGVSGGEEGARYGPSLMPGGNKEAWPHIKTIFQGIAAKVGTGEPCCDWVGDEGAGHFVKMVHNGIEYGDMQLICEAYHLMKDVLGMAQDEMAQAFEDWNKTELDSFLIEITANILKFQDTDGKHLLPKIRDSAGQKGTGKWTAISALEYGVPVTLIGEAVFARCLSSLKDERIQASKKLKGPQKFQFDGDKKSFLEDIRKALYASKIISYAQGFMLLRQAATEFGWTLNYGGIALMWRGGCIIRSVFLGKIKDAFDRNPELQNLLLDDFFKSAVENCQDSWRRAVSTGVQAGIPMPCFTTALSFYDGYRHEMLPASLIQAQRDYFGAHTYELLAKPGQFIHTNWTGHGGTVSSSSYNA

CCOc1ccc(NC(C)=O)cc1
inactive: nuclear beta-catenin stimulation ([1]; at 10 µM) -0.6% | insulin secretion stimulation [2] -2.2% | viability decrease [3] -4.8% | tube area decrease [4] -16.7% | GLP1 secretion stimulation [5] 4.4% | inhibition of viability [6] -24.5% | viability decrease (inhibition) [8] -6.2% | inhibition [9] 5.26%
active: viability decrease (inhibition) [7] 104%
-0.9%: nuclear beta-catenin stimulation ([1]; stimulation, at 2 µM)

CC(C)(Sc1cc(C(C)(C)C)c(O)c(C(C)(C)C)c1)Sc1cc(C(C)(C)C)c(O)c(C(C)(C)C)c1
6%: nuclear beta-catenin stimulation ([1]; stimulation, at 2 µM)
inactive: nuclear beta-catenin stimulation ([1]; at 10 µM) 4.3% | insulin secretion stimulation [2] 3.7% | viability decrease [3] -20.3% | tube area decrease [4] -25% | GLP1 secretion stimulation [5] 0.8% | inhibition of viability [6] 1.57% | viability decrease (inhibition) [7] 9.4% | viability decrease (inhibition) [8] 37.1% | inhibition [9] 6.05%

CN(C)C(=O)Nc1ccc(Cl)c(Cl)c1
0.5%: nuclear beta-catenin stimulation ([1]; stimulation, at 2 µM)
inactive: nuclear beta-catenin stimulation ([1]; at 10 µM) 3.6% | insulin secretion stimulation [2] -2.3% | viability decrease [3] -3.75% | tube area decrease [4] -17.1% | GLP1 secretion stimulation [5] -0.7% | inhibition of viability [6] -2.8% | viability decrease (inhibition) [7] 11.2% | viability decrease (inhibition) [8] 13.6% | inhibition [9] -8.44%

CS(=O)(=O)c1ccc([C@@H](O)[C@@H](CO)NC(=O)C(Cl)Cl)cc1
inactive: nuclear beta-catenin stimulation ([1]; at 10 µM) 2.7% | insulin secretion stimulation [2] 1% | viability decrease [3] -30.5% | GLP1 secretion stimulation [5] 0.4% | inhibition of viability [6] 2% | viability decrease (inhibition) [7] -9.6% | viability decrease (inhibition) [8] -4% | inhibition [9] -8.02%
active: tube area decrease [4] 42.1%
2.3%: nuclear beta-catenin stimulation ([1]; stimulation, at 2 µM)

NC(=NCCCCCCN=C(N)/N=C(\N)Nc1ccc(Cl)cc1)/N=C(\N)Nc1ccc(Cl)cc1
active: nuclear beta-catenin stimulation ([1]; at 10 µM) -2.3% | insulin secretion stimulation [2] 36.6% | viability decrease [3] 120% | tube area decrease [4] 111% | GLP1 secretion stimulation [5] 161% | inhibition of viability [6] 125% | viability decrease (inhibition) [7] 166% | viability decrease (inhibition) [8] 101%
inactive: inhibition [9] -5.13%
45.4%: nuclear beta-catenin stimulation ([1]; stimulation, at 2 µM)

Oc1cc(O)c2c(c1)O[C@H](c1ccc(O)c(O)c1)[C@H](O)C2
1.2%: nuclear beta-catenin stimulation ([1]; stimulation, at 2 µM)
inactive: nuclear beta-catenin stimulation ([1]; at 10 µM) -1.4% | insulin secretion stimulation [2] -0.7% | viability decrease [3] 14.4% | tube area decrease [4] -6.6% | GLP1 secretion stimulation [5] -3.1% | inhibition of viability [6] 1.73% | viability decrease (inhibition) [7] -72.1% | viability decrease (inhibition) [8] -2% | inhibition [9] -5.84%

C[C@@H]1CC[C@@]2(OC1)O[C@H]1C[C@H]3[C@@H]4CC[C@H]5C[C@@H](O)CC[C@]5(C)[C@H]4CC(=O)[C@]3(C)[C@H]1[C@@H]2C
4.8%: nuclear beta-catenin stimulation ([1]; stimulation, at 2 µM)
inactive: nuclear beta-catenin stimulation ([1]; at 10 µM) 6.5% | insulin secretion stimulation [2] 3.2% | viability decrease [3] 13.4% | tube area decrease [4] -13.1% | GLP1 secretion stimulation [5] -3.1% | inhibition of viability [6] 4.27% | viability decrease (inhibition) [7] 7.5% | viability decrease (inhibition) [8] 3.7% | inhibition [9] 14.9%

Cc1ccsc1/C=C/C1=NCCCN1C
0.1%: nuclear beta-catenin stimulation ([1]; stimulation, at 2 µM)
active: viability decrease (inhibition) [7] 90.9% | viability decrease (inhibition) [8] 87.6%
inactive: nuclear beta-catenin stimulation ([1]; at 10 µM) -0.7% | insulin secretion stimulation [2] 0.2% | viability decrease [3] -25.2% | tube area decrease [4] -9.8% | GLP1 secretion stimulation [5] -0.1% | inhibition of viability [6] 39.5% | inhibition [9] 5.11%
